In PubChem BioAssay AID504725 (Broad Institute, 2011):
Results with a measured potency or affinity are listed apart. Active and inactive are the calls of the source. No rule for the calls is given here.

Biological target: KSHV LANA C-terminal domain (residues 932-1162) binding to LBS DNA (UniProt O40947)
Test: inhibitors of C-LANA binding to LBS DNA, dose response, biochemical, fluorescence polarization, cherry-picked samples (AID 504725)
Conditions: MBP-C-LANA / FAM-LBS DNA fluorescence polarization, percent change from plate compound-well median; series mostly up to 35 µM

outcome, inactive:
Cc1cccc(NC(=O)CN2C(=O)NC(C)(c3ccc4ccccc4c3)C2=O)n1 (centres undefined)
CC(C)(C)OC(=O)N1CCC[C@H]1c1nnc(SCc2cccc(Cl)c2)o1
COc1cccc(OC)c1C(=O)Nc1cc(C)on1
COc1ccc(NS(=O)(=O)c2ccc(C)c(C(=O)N(C)Cc3ccc(OC)cc3OC)c2)cc1
Cc1cc(N)ccc1N=Nc1c(C)n(C)n(-c2ccccc2)c1=O
CC1CC(C)CN(C(=O)c2ccc3ncsc3c2)C1 (centres undefined)
Cc1ccc(N=Nc2c(O)[nH]c3ccc(F)cc23)cc1
O=C(O)c1cccc(NC2=Nc3cccc4cccc2c34)c1
O=C(O)C1C2C=CC(CC2)C1C(=O)O (centres undefined)
Cc1ccc(C(=O)CCC(=O)Nc2ncccc2C)cc1
O=C(NC1(O)C(=O)c2ccccc2C1=O)c1c(Cl)cccc1Cl
Cc1ccccc1NC(=S)NC(C)CCc1ccccc1 (centres undefined)
CC(C)CN(C(=O)CSc1nncn1C)C1CCS(=O)(=O)C1 (centres undefined)
CNC(=S)Nc1cccc(C(=O)OC)c1
Cc1noc(C)c1C(=O)N1CCN(c2ccc(OCc3ccccc3)cc2)CC1
CN(CC(=O)Nc1ccc(N2CCOCC2)cc1)C(=O)CSc1ccc(Br)cc1
COC(=O)c1sc(C(F)(F)F)c(-c2ccccc2)c1S(=O)(=O)N1CCOCC1
O=C(O)CC1(CC(=O)NCc2ccncc2)CCCCC1
C/C(=N/NC(=O)c1cc(O)c(O)c(O)c1)c1ccc([N+](=O)[O-])cc1
